CCHFV vOTU inh = CCHFV vOTU protease inhibition | Pep-AMC fluorescence | inhibition, % at 11.5 µM | 370,000 tested, 0.55% active | AID 651958; in the data active means inhibition above about 30%; further: 0% = vehicle wells with enzyme and 100% = no enzyme wells
BoNT-A LC inh2 = inhibitors of Botulinum neurotoxin A light chain protease. inhibition, % at 10 µM. multiplex microsphere protease substrate cleavage, flow cytometry. 360,000 tested, 0.17% active; further: plate controls were buffer without enzyme for full effect and enzyme alone for no effect
BoNT-F LC inh = blocks Botulinum neurotoxin F light chain protease; inhibition, % at 10 µM; 360,000 tested, 0.22% active; Multiplex microsphere protease cleavage assay, flow cytometry; AID 588497; in the data active means inhibition above about 35%, passing the limit was not always enough; inconclusive means no clear call, values can overlap the other calls; further: plate controls were buffer without enzyme for full effect and enzyme alone for no effect
Anthrax LF prot = anthrax lethal factor protease inhibition; inhibition, % at 10 µM; P15917; multiplex microsphere protease cleavage assay, LF; AID 588501; 360,000 tested, 0.12% active; further: plate controls were buffer without enzyme for full effect and enzyme alone for no effect
Target sequence (P15917 whole entry, looked up): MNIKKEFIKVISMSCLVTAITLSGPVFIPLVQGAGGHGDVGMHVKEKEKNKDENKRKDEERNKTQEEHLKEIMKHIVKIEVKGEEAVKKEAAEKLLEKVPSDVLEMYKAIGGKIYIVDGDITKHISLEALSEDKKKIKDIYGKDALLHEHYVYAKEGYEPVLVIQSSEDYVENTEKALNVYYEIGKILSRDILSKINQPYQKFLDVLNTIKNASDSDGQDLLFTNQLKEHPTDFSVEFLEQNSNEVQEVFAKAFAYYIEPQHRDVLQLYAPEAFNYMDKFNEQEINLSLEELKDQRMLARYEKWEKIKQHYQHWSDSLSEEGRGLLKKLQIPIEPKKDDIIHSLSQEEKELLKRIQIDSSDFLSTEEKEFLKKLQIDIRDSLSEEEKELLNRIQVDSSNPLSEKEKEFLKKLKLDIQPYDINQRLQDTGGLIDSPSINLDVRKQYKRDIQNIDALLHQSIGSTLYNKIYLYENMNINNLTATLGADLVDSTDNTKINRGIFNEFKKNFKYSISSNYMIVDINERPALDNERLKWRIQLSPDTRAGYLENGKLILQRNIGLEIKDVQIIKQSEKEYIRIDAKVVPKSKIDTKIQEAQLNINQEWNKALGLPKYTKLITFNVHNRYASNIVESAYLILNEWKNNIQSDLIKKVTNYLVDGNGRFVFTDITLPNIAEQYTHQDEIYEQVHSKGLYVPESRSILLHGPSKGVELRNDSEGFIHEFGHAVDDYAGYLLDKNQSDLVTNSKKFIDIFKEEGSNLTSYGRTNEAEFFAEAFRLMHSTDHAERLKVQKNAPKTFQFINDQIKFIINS
Autofluor counter = counter-screen for toxin protease inhibitors: compound fluorescence; fluorescence intensity (no concentration beside the values); compound autofluorescence counterscreen, microsphere flow cytometry; hits give high values; AID 624483; 360,000 tested, 3.1% active; in the data active means fluorescence intensity above about 16000; inconclusive means no clear call, values can overlap the other calls
SARS 3CLpro inh = SARS-CoV 3CLpro protease inhibition. recombinant SARS-CoV 3CLpro, quenched FRET peptide cleavage. inhibition, % at 6 µM. 290,000 tested, 0.14% active; in the data active means inhibition above about 12%
Active calls of the source: *; ? = inconclusive; . = no result given. An excerpt weighted towards active compounds, which were near 3.9% of everything screened. Unless noted, no stated cut-off is given here; in the data, active means inhibition above about 30%; inconclusive means no clear call, values can overlap the other calls; inactive means below that.

SMILES | CCHFV vOTU inh | BoNT-A LC inh2 | BoNT-F LC inh | Anthrax LF prot | Autofluor counter | SARS 3CLpro inh
N=c1ccn(O)cc1CCc1ccccc1 | -8.6 | -0.2 | -3.0 | 2.9 | 3722 | .
Cc1cc(C)nc(N2CCCC(C(=O)NCc3ccccc3)C2)n1 (centres undefined) | -11.5 | 2.2 | 5.6 | -1.4 | 8973 | -5.3
COc1ccc(C(=O)COC(=O)C(CCSC)NC(=O)COc2ccccc2)c(OC)c1 (centres undefined) | 3.6 | -3.0 | -5.5 | -2.0 | 6307 | 0.8
Cc1cc(NC(=O)c2c(F)cccc2F)n(-c2nc3ccccc3[nH]2)n1 | -5.5 | -2.6 | -5.2 | -3.4 | 16824* | -1.0
CCS(=O)(=O)N1N=C(c2cccc(NS(C)(=O)=O)c2)CC1c1ccc(C)cc1 (centres undefined) | -12.0 | 26.4 | -1.1 | 16.9 | 21472* | -2.2
O=C(Nc1ccc(F)cc1)OCc1cn(Cc2cc(F)ccc2F)nn1 | -0.3 | . | . | . | . | .
CN(C)c1ccc(NC(=O)c2sc(SCC(=O)Nc3ccc(Br)cc3)nc2N)cc1 | 4.3 | 0.6 | -5.5 | -3.1 | 4827 | 0.4
Cc1ccc(NC(=O)c2cc3nc(C)cc(C)n3n2)cc1 | -14.8 | 0.5 | 2.0 | -3.8 | 20310* | 2.6
CC(C)(C)N1CC(C(=O)O)CC1=O (centres undefined) | 2.1 | -0.8 | -8.9 | -10.8 | 3752 | 0.7
COC(=O)CC1(C(=O)OC)Oc2ccc(Br)cc2C(=O)N1c1cc(Cl)c(Cl)cc1Cl (centres undefined) | 2.7 | -0.6 | -8.8 | 2.7 | 4630 | 2.3
COc1ccc(NC(=O)COC(=O)c2ccc(-n3nc(C)cc3C)cc2)cc1OC | 14.7 | 1.0 | -0.9 | -5.8 | 7822 | .
CC(C)COc1ccc(-c2nnc(-c3ccco3)o2)cc1 | 7.9 | -2.7 | -6.3 | -2.1 | 17184* | 0.5
Cc1c(Cl)cccc1NC(=S)N1CCN(Cc2ccccc2)CC1 | -2.5 | -0.1 | 1.1 | 2.0 | 23770* | 2.1
O=C(C(Cl)Cl)N1c2ccccc2OCC1c1ccccc1 (centres undefined) | 4.4 | ? | -2.7 | -1.3 | 22852* | -3.7
NCc1cccc(-n2cccn2)c1 | 0.0 | ? | -1.1 | 0.4 | 21167* | 4.4
Cc1ccc(NC(=O)NC2CCN(S(=O)(=O)c3ccc(F)cc3)CC2)cc1 | 1.3 | 0.7 | -4.5 | -4.8 | 7680 | -1.8
COCCCNC(=O)C[C@H]1C[C@@]2(C(=O)OC)C(=C[C@H](C3CCCC3)O[C@@H]2C)N(CCc2ccc(OC)c(OC)c2)C1=O | -4.1 | . | . | . | . | .
Cc1cc(F)ccc1-c1cc(C(=O)NC(C)C)[nH]n1 | -6.5 | -0.3 | 0.5 | 0.1 | 3095 | .
O=c1c2c3c(sc2n2cnnc2n1CCc1ccccc1)CCCC3 | 11.4 | -1.5 | -2.3 | -4.4 | 16649* | -7.4
COc1ccc(Cn2c(SCc3ccc(C)cc3)nc3cc(OC)c(OC)cc3c2=N)cc1Cl | -7.4 | -1.2 | -4.5 | -2.1 | 16606* | -2.5
Cc1noc(C)c1COC(=O)CCOc1ccccc1 | -6.5 | -2.5 | -3.6 | -1.3 | 17725* | -4.9
Cc1cccc(N2C(=O)CC(N(C(=O)c3ccco3)c3cccc(C)c3)C2=O)c1 (centres undefined) | -13.0 | ? | -7.4 | -0.1 | 17561* | 1.1
CCOC(=O)[C@@H]1[C@H]2COc3cc(OC)ccc3[C@@H]2N2C(=O)N(c3ccc(F)cc3)C(=O)[C@@]12C | 7.0 | -0.7 | -16.0 | 2.4 | 4251 | .
Cc1ccc(-c2nnn(CC(=O)N(CC(=O)NCC3CCCO3)c3ccc(F)c(Cl)c3)n2)o1 (centres undefined) | -5.8 | -7.0 | -10.9 | -4.8 | 25388* | -2.8
CC(C)[C@H](NC(=O)[C@@H]1CCCN1)C(=O)N1CCC2CCN(S(=O)(=O)c3ccccc3)CC21 (some centres undefined) | -7.4 | . | . | . | . | .
SMILES | CCHFV vOTU inh | BoNT-A LC inh2 | BoNT-F LC inh | Anthrax LF prot | Autofluor counter | SARS 3CLpro inh
O=C(Nc1ccccc1F)NC1CCCc2ccccc21 (centres undefined) | -3.7 | -1.1 | ? | 12.0 | 3632 | 3.7
CCSc1nc2c(sc3ccccc32)c(=O)n1C(C)C | -3.4 | 0.8 | 0.0 | -0.1 | 23016* | 2.3
CS(=O)(=O)N1CCC(C(=O)Nc2cccc([N+](=O)[O-])c2)CC1 | 15.5 | 0.1 | 4.8 | 6.4 | 5133 | 5.6
CC1(C(=O)O)CCCN(C(=O)c2ccc(F)cc2Cl)C1 (centres undefined) | 4.7 | 0.0 | 0.3 | -5.9 | 2835 | .
C[C@@H]1CCCCO[C@H](CN(C)Cc2ccc(C(F)(F)F)cc2)[C@@H](C)CN([C@H](C)CO)C(=O)c2cc(NS(=O)(=O)c3cn(C)cn3)ccc2O1 | 5.5 | 0.4 | 3.0 | 3.5 | 2846 | .
O=C(c1ccccc1)[C@@H]1[C@@H](C(=O)c2ccc(F)cc2)[C@@]2(C(=O)Nc3ccccc32)[C@H]2c3ccccc3C=CN12 | 84.0* | 39.2* | 17.3 | 29.3 | 7809 | -6.7
COc1ccc2ccccc2c1CN1CCN(C)CC1 | -1.3 | ? | 7.2 | -16.6 | 19346* | -1.2
CCOC(=O)C(C(=O)OCC)=C1OC(=O)c2ccccc21 | -4.3 | -0.3 | -0.9 | -1.9 | 23965* | -4.1
CC(C)(C)c1cc(Cc2ccccc2)[nH]n1 | -1.2 | ? | -2.5 | -5.2 | 23025* | 4.0
Fc1ccc(-c2nnc(SCc3cccnc3)o2)cc1 | -15.6 | -0.8 | -0.3 | -0.8 | 3892 | -3.4
Cc1ccc(-n2c(SCC(=O)NCc3ccco3)nnc2-c2cccnc2)c(C)c1 | -8.6 | 0.6 | 1.3 | 1.6 | 22964* | 0.3
COc1ccc(Nc2nnc(-c3ccc(N4CCOCC4)c([N+](=O)[O-])c3)c3ccccc23)cc1 | 10.0 | -8.6 | -9.7 | -3.9 | 22975* | -4.0
CC1CCN(S(=O)(=O)c2cccc(S(=O)(=O)N3CCOCC3)c2)CC1 | 5.9 | 0.5 | -2.3 | -0.7 | 16191* | -0.4
Cc1ccc(S(=O)(=O)N(C)CC(=O)Nc2ncccc2C)cc1 | 1.7 | 0.1 | 2.4 | 2.8 | 4221 | .
Cn1c(-c2ccc(C=O)s2)nc2c3ccccc3c3ccccc3c21 | 3.8 | 79.3* | 39.7* | 48.2* | 2883 | 6.8
CCOC(=O)c1nnn(-c2nonc2N)c1CNc1ccccc1 | 1.8 | -0.5 | 6.5 | -0.1 | 5639 | -0.8
Clc1ccc(OCc2nc(-c3ccncc3)no2)c(Cl)c1 | 6.3 | 1.3 | -15.7 | -3.0 | 3641 | 5.3
O=C(NCc1ccco1)c1cc(-c2ccc3c(c2)OCO3)on1 | -6.3 | -4.3 | -6.5 | -2.9 | 17176* | 1.7
COc1ccc(OCc2nn3c(Cn4cnc5ccccc54)nnc3s2)cc1 | 1.3 | -1.8 | -2.3 | -4.9 | 16600* | -0.3
Cn1c(CN2CCCCC2)nc2cc(NC(=O)c3cccc(Br)c3)ccc21 | 0.1 | 0.7 | -8.0 | 1.1 | 8491 | -1.2
COc1ccc(C(C)(C)C)cc1NC(=O)COC(=O)c1cc(SC)ccc1Cl | 20.2 | -0.2 | -4.5 | -0.6 | 2222 | 0.7
Cn1c(=O)c2[nH]c(N3CCN(c4ccccc4)CC3)nc2n(C)c1=O | 4.2 | 0.3 | -6.4 | -2.4 | 3392 | 1.5
COc1ccc(C(O)c2nc(-c3cccc4cccnc34)cs2)cc1 (centres undefined) | -3.8 | -0.2 | 0.0 | -4.6 | 3508 | .

Compound activity: PubChem, several laboratories
